# PNC assembly inh: blocks assembly of the perinucleolar compartment; activity change (PNC), negative = inhibition, % at 10 µM; PC3M PTB-GFP, PNC prevalence imaging, 16 h; active compounds read low; 140,000 tested, 3.1% active;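 active = readout at or below -70, meaning at least 70% loss of cells showing the perinucleolar compartment, a nuclear body marking cancer cells; inconclusive = readout between -30 and a set limit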
#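 Compounds are pinned in duplicate onto adhered PC3M cells stably expressing GFP-tagged PTB and incubated 16 h at 37 C. Cells are then fixed, nuclei stained with Hoechst, and PNC-positive cells counted.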
# ALDH1A1 block: blocks purified human ALDH1A1 activity | Purified ALDH1A1, NADH fluorescence, propionaldehyde substrate | Potency, µM (series often up to 75.3 µM), most hits filed as inhibitors | 220,000 tested, 7.3% active | AID 1030
# LMNA splice mod: modulators of lamin A splicing. 200,000 tested, 0.01% active. Potency, µM (titrated, usually from 46.1 µM), actives largely listed as inhibitors. HeLa LMNA splicing GFP/RFP minigene ratio, 48 h; active = well fitted inhibition curve with a large enough effect in the signal ratio, with a control signal flat, not every such curve was filed as active; inconclusive = small, poorly fitted or top-dose-only effect, or effect the other way, or a change in a side signal; the % refers to the signal ratio
#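 S3 HeLa stable clones carrying a lamin A-EGFP splicing minigene plus DsRed2 were seeded at 600 cells/well in Opti-MEM with 2% FBS, pin-dosed and incubated 48 h at 37°C. Acumen cytometry (488 nm) gave the GFP/RFP total-intensity ratio.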
# HPGD inh: HPGD (human) dehydrogenase inhibition. P15428. Potency, µM, actives largely listed as inhibitors. purified HPGD, NADH fluorescence kinetic, PGE2 substrate. 150,000 tested, 4.3% active
#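 20 nM HPGD preincubated 15 min at room temperature with compound in 50 mM Tris-HCl pH 8, 0.01% Tween 20. Started with 1 mM NAD+ and 30 uM prostaglandin E2; NADH fluorescence (360/450 nm) read 5 times over 30-s intervals, last minus first.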
# 12-hLO inh: inhibitors of human 12-lipoxygenase (ALOX12) | Potency, µM (series often up to 57.1 µM), hits mostly inhibitors | P18054 | purified 12-hLO, xylenol orange hydroperoxide absorbance | 150,000 tested, 0.12% active; active = well fitted inhibition curve with a large enough effect; inconclusive = small, poorly fitted or top-dose-only effect; also: nearly all actives have a fitted effect of over 55% in size
# Target sequence (P18054 whole entry, looked up): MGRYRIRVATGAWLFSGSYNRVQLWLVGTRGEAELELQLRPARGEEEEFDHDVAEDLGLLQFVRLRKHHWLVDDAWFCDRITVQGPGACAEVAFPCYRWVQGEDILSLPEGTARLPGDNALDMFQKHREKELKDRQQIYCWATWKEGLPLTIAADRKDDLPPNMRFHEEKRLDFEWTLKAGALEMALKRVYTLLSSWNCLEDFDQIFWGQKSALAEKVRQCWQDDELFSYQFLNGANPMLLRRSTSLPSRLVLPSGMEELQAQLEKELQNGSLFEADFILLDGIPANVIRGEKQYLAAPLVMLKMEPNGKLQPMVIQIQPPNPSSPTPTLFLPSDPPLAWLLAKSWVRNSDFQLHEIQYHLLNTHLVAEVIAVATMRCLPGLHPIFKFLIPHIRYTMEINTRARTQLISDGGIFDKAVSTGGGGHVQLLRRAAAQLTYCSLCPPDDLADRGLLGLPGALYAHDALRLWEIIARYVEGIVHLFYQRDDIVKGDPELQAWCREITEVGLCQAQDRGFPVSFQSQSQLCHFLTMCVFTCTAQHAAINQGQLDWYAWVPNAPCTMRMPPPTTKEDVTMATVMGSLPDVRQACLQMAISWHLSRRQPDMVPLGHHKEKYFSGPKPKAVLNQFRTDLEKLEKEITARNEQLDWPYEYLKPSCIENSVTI
#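 150 nM 12hLO, 25 mM Hepes pH 7.0 + 0.01% Triton X-100; cpd preinc 15 min RT; 40 uM arachidonic acid, 30 min RT; Fe-XO 30 min; A573/A405 ratio as read-out.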
# Numbers stand for hits; – = inactive; ? = inconclusive; · = no result shown; ! = not active in a repeat; [ ] = another dose, or the depositor's remark. Only some compounds are listed: those with a hit (about 10% of all), similar ones and a draw of the others. Unless noted, calls follow the shape of the dose curve; as a rule, active = well fitted inhibition curve with a large enough effect (not every such curve was filed as active); inconclusive = small, poorly fitted or top-dose-only effect, or another doubt; inactive = no such curve, though single readings can be large or run the other way.
SMILES,PNC assembly inh,ALDH1A1 block,LMNA splice mod,HPGD inh,12-hLO inh
O=C(CCSCc1ccc(Cl)cc1)NCCc1ccccc1,–,–,–,?,–
CC(C)c1ccc(N2C(=O)CC(Sc3nc4ccccc4o3)C2=O)cc1 (stereo unspecified),–,0.708µM,?,?,–
O=C(COc1ccccc1)N1CCc2ccccc21,-82,–,?,–,–
CC(=O)c1cccc(NC(=O)C2C(c3ccccc3)C2(Cl)Cl)c1 (stereo unspecified),·,–,?,·,·
CCCc1cc2c(c(=O)o1)C(O)C1OC1C2=O (stereo unspecified),·,4µM,·,·,·
O=C(/C=C/c1ccc(O)c(O)c1)OC1C[C@](O)(C(=O)O)C[C@@H](O)[C@H]1O (stereo partly specified),·,24µM!,·,–,–
COCc1nnc(NC(=O)c2cc(Cl)ccc2OC)s1,–,?,–,?,–
Cc1ccc2nc(NC(=O)COC(=O)CSc3nc(C)cc(C)n3)sc2c1,–,13µM,?,?,–
S=C(Nc1ccccc1)N1CCN(C(=S)c2ccccc2)CC1,·,12.6µM,·,·,·
O=C(NCCN1C(=O)C2C3C=CC(C3)C2C1=O)NCc1ccccc1 (stereo unspecified),–,?,–,–,–
CCOC(=O)C1CCN(C(=O)COc2ccc(N(C)S(=O)(=O)c3ccc(C)cc3)cc2)CC1,·,17.8µM,–,·,·
O=C(CNC(=O)c1ccc(F)cc1)N/N=C/c1cc(Br)ccc1OCc1ccccc1,–,–,?,–,–
CCc1cccc(CC)c1NC(=O)CSc1nc2ccc(N3C(=O)C4C(C3=O)[C@H]3C=C[C@@H]4C3)cc2s1 (stereo partly specified),–,17.8µM,–,20µM,–
Cc1ccccc1NC(=O)C1CCN(c2cnccn2)CC1,–,–,–,–,–
COc1ccc(/C=C2\N=C(c3c(-c4ccccc4)noc3C)OC2=O)cc1OC,–,–,–,–,–
CCn1c(C)nc2cc(C(=O)NNC(=S)NC(=O)c3ccccc3)ccc21,·,25µM,?,·,·
O=C(Nc1nnc(SCc2ccc(Cl)cc2)s1)C1CCCO1 (stereo unspecified),?,–,–,–,–
OB(O)O,·,–,?,–,–
O=C(NCCO)c1cccc2c1C(=O)c1ccccc1-2,?,20µM,–,–,–
Cc1nc(SCC(=O)NCc2cccs2)nc(C)c1C,·,–,·,·,·
COc1cc(-c2cc(=O)c3ccccc3o2)ccc1O,·,–,?,35.5µM,–
CC(C)C(=O)Nc1nc2ccc(S(C)(=O)=O)cc2s1,·,–,·,·,·
CC(C)CCNC(=O)CO/N=C/c1ccccc1OC(F)F,–,–,–,·,–
Cc1c(C(=O)OC(C)C)sc(N)c1C(=O)OC(C)C,–,?,?,22µM,–
C/C(Cn1nc([N+](=O)[O-])cc1C)=N\NC(=O)COc1ccc(Cl)cc1Cl,?,?,–,–,–
SMILES,PNC assembly inh,ALDH1A1 block,LMNA splice mod,HPGD inh,12-hLO inh
COc1ccc(C2=NO[C@@H]3C(=O)N(c4ccc5c(c4)OCCO5)C(=O)[C@H]23)cc1OC,?,?,–,–,–
COc1ccc(NC(=O)c2cc(C3CC3)nc3c2c(C)nn3-c2ccc(C)cc2)cc1OC,·,·,–,·,·
CN(C)/C=N/c1c(C#N)nnn1Cc1ccccc1,?,?,–,20µM,–
Cc1ccc(C(=O)CSc2nnc(-c3ccc4[nH]c(C)c(C)c4c3)o2)cc1C,–,1.4µM,–,–,–
CCOc1ccc(NC(=O)CN2CCN(CC(=O)Nc3cccc(F)c3)CC2)cc1,–,18µM,–,–,–
Cn1cnc([N+](=O)[O-])c1Sc1nnc(-c2cccnc2)n1C,·,–[13.5 µM],–,–,–[11.4 µM]
CN(CCO)c1ccc([N+](=O)[O-])cc1C(=O)O,–,22µM,–,–,–
CCC(=O)Nc1cccc(NC(=S)NC(=O)c2ccc(C)cc2)c1,·,13µM,·,·,·
O=C(CN1CCC(Cc2ccccc2)CC1)Nc1ccc2c(c1)OCCO2,–,28.2µM,–,–,–
Cc1nn(C(=O)c2cccc(F)c2)c(C)c1S(=O)(=O)N1CCCCCC1,·,·,–,·,·
Cc1ccc(N2C(=O)C3C4C=CC(CNC(=S)Nc5ccc(F)cc5)(O4)C3C2=O)cc1 (stereo unspecified),-80,0.4µM,?,18µM,–
Oc1cc(O)c2c(c1)O[C@@H](c1ccc(O)c(O)c1)[C@H](O[C@@]1(c3cc(O)c(O)c(O)c3)Oc3cc(O)cc(O)c3[C@H](O)[C@@H]1O)C2,·,–[13.5 µM],·,–,?
CCOc1ccc(CCNC(=O)Cn2ncc3c([nH]c4ccccc43)c2=O)cc1OCC,·,·,–,·,·
Cn1ccnc1SCC(=O)c1ccc(Br)cc1,–,3.55µM,–,?,?
CC(C)(C)c1ccc(OCC(O)CN(CCO)CC(O)Cn2ccc3ccccc32)cc1 (stereo unspecified),–,–,–,–,–
COc1ccc(C2C(C(=O)Nc3cccnc3)=C(C)Nc3nc(-c4cccs4)nn32)cc1OC (stereo unspecified),-108.4,–,–,–,–
Cc1cc(C(=O)NCc2cccc(Br)c2)c2c(C)nn(-c3ccccc3)c2n1,·,·,–,·,·
COCc1c(C(=O)NC2CCCCCC2)oc2ccccc12,·,11.2µM,·,·,·
CCOc1ccc(N(CC(=O)Nc2ccccc2C)S(=O)(=O)c2c(C)noc2C)cc1,-88,?,–,–,–
Cc1sc2nc(SCC(=O)N3CCCCC3)[nH]c(=O)c2c1C,–,?,–,16µM,–
O=C(c1ccc([N+](=O)[O-])cc1)N1c2ncnn2C2(CCCCC2)[C@@H]2CCCC[C@@H]21,·,·,–,·,·
Cc1ccc(OCc2n[nH]c(=S)n2C2CCCCC2)cc1,–,14.1µM,?,14.1µM,–
COC(=O)c1cc(C)sc1NC(=S)N1CCN(CCc2ccccc2)CC1,·,14µM,·,·,·
COc1ccc(NS(=O)(=O)c2ccc3[nH]c4c(c3c2)CCCC4)cc1OC,·,·,–,·,·
CCOc1ccc(Cn2c(CNS(=O)(=O)c3cccs3)nc3cccnc32)cc1,·,·,–,·,·
SMILES,PNC assembly inh,ALDH1A1 block,LMNA splice mod,HPGD inh,12-hLO inh
COc1ccc(CN(CCC(c2ccccc2)c2ccc(OC(C)C)cc2)C(=O)CCl)cc1OC (stereo unspecified),?,10µM,?,?,–
O=C(Nc1cccnc1)c1cnc2ccccc2n1,-88,–,–,·,–
CC1=C(c2ccc(C)c(C)c2)S(=O)(=O)N=C1N1CCC(C(=O)N2CCC(C(N)=O)CC2)CC1,·,·,–,·,·
CCn1c(SCC(=O)c2ccccc2)nc2ccccc2c1=O,·,16µM,?,·,·
Cc1sc(NC(=O)CSc2nnc(-c3ccc(F)cc3)o2)c(C#N)c1C,–,–,–,–,–
Cc1ccccc1Nc1nc(N)nc(CSCc2c(C)noc2C)n1,?,14µM,–,–,–
COC1(C)CCC2OC2(C)CCC2C1CC2(C)C (stereo unspecified),·,?,–,–,–
COc1cccc(-c2nc(NCc3cnc(C)cn3)c3ccccc3n2)c1,·,–,–,–,–
O=C(C1=C(O)C(=O)N(CCc2ccccc2)C1c1cccnc1)c1ccco1 (stereo unspecified),–,17.8µM,–,–,–
O=C(O)C(O)C(O)(Cc1ccc(O)cc1)C(=O)O (stereo unspecified),·,–,·,–,·
CC[C@H](C)C(=O)O[C@@H]1C[C@H](C)C=C2C=C[C@H](C)[C@@H](CC[C@H]3C[C@@H](O)CC(=O)O3)[C@H]21,·,–,?,–,–
COc1ccc(N2C(=O)CC(Sc3nnc(-c4ccccc4F)n3C)C2=O)cc1 (stereo unspecified),·,1.8µM,–,·,·
C[C@H](NC(=O)[C@@H]1C[C@H]1[C@@H](NC(=O)OCc1ccccc1)c1ccccc1)c1ccccc1,·,–,·,–,–
